Measured values as given in PubChem BioAssay (EPA / NIEHS).
The source made the active and inactive calls. Rule for the calls: active = hit-call score of the fitted dose curve at least 0.9, where 1 is the maximum; inactive = score below 0.9.

assay: ATG_BRE_CIS: Attagene CIS-FACTORIAL HepG2 Assay for human Bone Morphogenetic Protein (BMP) Response Element (BRE) (AID 2282933); conditions: HepG2 BMP response element reporter, Attagene transcription factor profiling; actives raise or lower the signal
Experimental: ATG_CIS is a cell-based, multiplexed-readout assay that uses HepG2, a human liver cell line, with measurements taken at 24 hours after chemical dosing in a 24-well plate.ATG_BRE_CIS is one of 52 assay component(s) measured or calculated from the ATG_CIS assay. It is designed to make measurements of mRNA induction, a form of inducible reporter, as detected with fluorescence intensity signals by Reverse transcription polymerase chain reaction (RT-PCR) and Capillary electrophoresis technology.Data from the assay component ATG_BRE_CIS was analyzed into 1 assay endpoint. This assay endpoint, ATG_BRE_CIS, was analyzed with bidirectional fitting relative to DMSO as the negative control and baseline of activity. Using a type of inducible reporter, measures of mRNA for gain or loss-of-signal activity can be used to understand the reporter gene at the transcription factor-level as they relate to the gene SMAD1. Furthermore, this assay endpoint can be referred to as a primary readout, because this assay has produced multiple assay endpoints where this one serves a reporter gene function. To generalize the intended target to other relatable targets, this assay endpoint is annotated to the dna binding intended target family, where the subfamily is Smad protein.
Human liver HepG2 cells are transiently transfected with multiple reporter transcription units (MRTUs) in 6-well plates using FuGene 6 reagent (Roche; 3 ml FuGene/1 mg DNA). The MRTU constructs are regulated by a cis-regulating element (promoter). […] A major difference between the CIS and TRANS system is that in CIS activities of endogenous TFs are measured, whereas the TRANS assay evaluates changes in activities of exogenous, chimeric NR-Gal4 proteins. […] At the end of 24 hour incubation, total RNA was isolated using TriZol reagent (Invitrogen). The isolated RNA is then reverse-transcribed using oligo(dT) primer and Mo-MLV reverse transcriptase (Invitrogen) with DNAse I (Ambion) treatment for 30 min. The one-tenth of the produced cDNA was amplified by PCR using Taq DNA polymerase (Invitrogen) and two reporter sequence-specific primers. The PCR products were fluorescently labeled by primer extension with 6-arboxyfluorescein (6-FAM) 5'-labeled reporter sequence-specific primer (2 min at 95 C, 20 s at 68 C and 10 min at 72 C) and these products were digested with 5U of HpaI (New England Biolabs) for 2h at 37 C. The fragments were purified using Qiaquick PCR columns (Qiagen), analyzed on an ABI 3130xL genetic analyzer (Applied Biosystems) with peak positions identified by using a set of X-rhodamine (ROX)-labeled MapMarker1000 molecular weight standards (BioVentures). The raw capillary electrophoresis data was processed using Attagraph software (Attagene).

Row | Structure (SMILES) | outcome | AC50
1 | COc1ccc2c(c1)c(CC(=O)O)c(C)n2C(=O)c1ccc(Cl)cc1 | inactive | 
2 | CCNc1cccc(C)c1 | inactive | 
3 | NS(=O)(=O)c1cc2c(cc1Cl)NCNS2(=O)=O | inactive | 
4 | CCCCc1ccc2c(n1)[C@@H](c1ccc(OC)cc1C[C@H](C)C(=O)O)[C@H](C(=O)O)[C@H]2c1ccc2c(c1)OCO2 | inactive | 
5 | CCOC(=O)CCC(=O)OCC | inactive | 
6 | Cc1cc(=O)[nH]c(=S)[nH]1 | inactive | 
7 | Cc1cccc([N+](=O)[O-])c1C | inactive | 
8 | Cc1cc(NC(=O)C(=O)O)cc(C)c1Oc1ccc(O)c2c1CCC2 | inactive | 
9 | Nc1ccccc1N |  | 5.4 µM (active)
10 | CC1(C)NC(=O)NC1=O | inactive | 
11 | COc1ccc(S(=O)(=O)N2C(=O)[C@@](c3ccccc3OC)(N3C[C@H](O)C[C@H]3C(=O)N(C)C)c3cc(Cl)ccc32)c(OC)c1 |  | 55.5 µM (active)
12 | CC(C)(C)c1cc(O)c(C(C)(C)C)cc1O |  | 30.4 µM (active)
13 | COc1cc(-c2nc(NC(=O)c3cc4cc(C)cc(C)c4n3CC(=O)O)sc2CCC2CCCCC2)c(OC)cc1Cl |  | 10.4 µM (active)
14 | Nc1ccc(S(=O)(=O)c2ccc(N)cc2)cc1 | inactive | 
15 | CC=Cc1ccc(O)c(OC)c1 | inactive | 
16 | Nc1nc(N)c2nc(CNc3ccc(C(=O)N[C@@H](CCC(=O)O)C(=O)O)cc3)cnc2n1 | inactive | 
17 | O=C(O)CCCCC(=O)O | inactive | 
18 | Cc1ccc2ncccc2c1 | inactive | 
19 | CCCCCC(=O)O | inactive | 
20 | CCCc1cc(=O)[nH]c(=S)[nH]1 | inactive | 

Row | Structure (SMILES) | outcome | AC50
21 | CCOc1ccc2c(c1)C(C)=CC(C)(C)N2 | inactive | 
22 | O=c1c(O)c(-c2ccc(O)c(O)c2)oc2cc(O)cc(O)c12 | inactive | 
23 | CC(=O)C(C)=CC1C(C)=CCCC1(C)C (stereo not given) | inactive | 
24 | Cc1ccc(N(C)C)cc1 | inactive | 
25 | CC(C)c1ccc(C(=O)N=C(N)N)cc1S(C)(=O)=O | inactive | 
26 | NC(=O)Cn1c(=O)cc(CCN2CCN(c3nccc4sccc34)CC2)c2ccc(F)cc21 | inactive | 
27 | C[C@]12C=CC(=O)C=C1CC[C@@H]1[C@@H]2C(=O)C[C@@]2(C)[C@H]1CC[C@]2(O)C(=O)CO | inactive | 
28 | NCCO | inactive | 
29 | CCCCOC(=O)CCCCCCCCC(=O)OCCCC | inactive | 
30 | CCOC(=O)C(C)(C)Oc1ccc(Cl)cc1 | inactive | 
31 | Cc1ccc(C)c(C)c1 | inactive | 
32 | CCc1c(C(=O)NN2CCCCC2)nn(-c2ccc(Cl)cc2Cl)c1-c1ccc(Br)cc1 | inactive | 
33 | COc1ccc(C)cc1N | inactive | 
34 | NCC1(Cc2noc(=O)[nH]2)CCCCC1 | inactive | 
35 | COCCOC[C@H](CC1(C(=O)NC2CCC(C(=O)O)CC2)CCCC1)C(=O)Oc1ccc2c(c1)CCC2 (stereo not given in full) | inactive | 
36 | Cc1nc(C)nc(N2C[C@@H](C)N(c3ccnc([C@@H](C)O)n3)[C@@H](C)C2)n1 | inactive | 
37 | CCCCN(CCCC)CCCC | inactive | 
38 | CNCc1cc(F)ccc1Oc1ccc(Cl)c(Cl)c1 | inactive | 
39 | FC(F)(F)C(F)(F)C(F)(F)C(F)(F)C(F)(F)C(F)(F)CCI | inactive | 
40 | CCCCCCCCCCCCCO |  | 34.3 µM (active)
